Experimental data reported in PubChem BioAssay (EPA / NIEHS).
Where “and” joins values, the source holds several entries; their conditions need not be identical. Equal values may be shown once. Some compounds were tested as several samples or in several runs, with calls that do not always agree. Calls of active or inactive are those of the source. The calls were made as follows: active = hit-call score of the fitted dose curve at least 0.9, where 1 is the maximum; inactive = score below 0.9.

test: CCTE_Shafer_MEA_dev_network_spike_duration_std: CCTE's Neural Network Formation Assay for Standard Deviation of Network Spike Duration, Shafer Lab (AID 2284052);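 also: hits are decreases in network spike duration SD versus DMSO vehicle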
Procedure: CCTE_Shafer_MEA_dev assay is conducted using Axion Biosystems 48 well microelectrode array (MEA) plates and Maestro recording system. Each well of the MEA plate contains a grid of 16 microelectrodes embedded in the culture surface. Electrically active cells, such as neurons, can be cultured over the electrodes, and electrical activity in these cells can be recorded extracellularly. The spontaneous firing of neurons is captured from each electrode on a microsecond timescale providing both temporally and spatially precise data. […] The CCTE_Shafer_MEA_dev assay uses primary cultures of rat cortical neurons. Recordings are made on days post-plating 5, 7, 9 and 12. As these cultures mature over time, neural networks develop functional activity and form cohesive networks in which electrical activity can be highly coordinated. CCTE_Shafer_MEA_dev_network_spike_duration_std is 1 of 19 assay components of the CCTE_Shafer_MEA_dev assay. It measures the standard deviation of the duration of network spikes (temporally-clustered groups of action potential firing across multiple electrodes) during a recording in a microelectrode array (MEA) using Axion Biosystems Maestro 768 channel amplifier with the AxIS adaptive spike detector. To collapse across multiple recordings made on days post-plating 5, 7, 9 and 12, the trapezoidal area-under-the-curve of the component is calculated.Data from the assay component CCTE_Shafer_MEA_dev_network_spike_duration_std was analyzed into 1 assay endpoint. This assay endpoint, CCTE_Shafer_MEA_dev_network_spike_duration_std, was analyzed in the negative analysis fitting direction relative to DMSO as the negative control and baseline of activity. Using a type of functional reporter, gain or loss-of-signal activity can be used to understand electrical activity.
On the day prior to culture, each well was coated thoroughly with 150 uL of 0.05% polyethyleneimine (PEI, Sigma Cat P3143) in 50 mM HEPES (Sigma Cat H7523) at a pH of 8. The plate was incubated at 37C for one hour. PEI was rinsed out with 500 uL of sterile water three times. Plates were stored at 4C until the day of culture. This culture was plated at a seeding density of 1.5 x 10^5 cells/well on a 48-well MEA plate, prepared as described above. Cells were administered via a 25 uL media/laminin ([…]; Sigma Cat L2020-1MG) drop directly onto the microelectrode array, as adding the cells with the laminin results in better attachment than pre-coating with laminin. After 2 hours, an additional 475 uL of cortical media was added and the cells returned to the incubator. Exposure starts at day 0 of plating and is continued over twelve days of network development until the experiment is terminated. Cells are fed with fresh medium on DIV 5 and 9, following the recordings on those days. The entire volume of media in the well is exchanged and any vehicle or compound treatment is renewed. Complete details are found in OP-NHEERL/ISTD/SBB/TJS/2015-03-r0 (available on request, email shafer.tim@epa.gov). Measurement of the electrical activity is non-invasive, and recordings can be made from the same plate over multiple different days of the culture. In cortical neurons, this allows for the measurement of extracellular action potentials over the period during which networks form in the MEA plate.

Compound	outcome	AC50
O=S(=O)(O)C(F)(F)C(F)(F)C(F)(F)C(F)(F)C(F)(F)C(F)(F)C(F)(F)C(F)(F)F	inactive	–
O=C(O)C(F)(F)C(F)(F)C(F)(F)C(F)(F)C(F)(F)C(F)(F)C(F)(F)F	inactive	–
CNC(=O)CSP(=S)(OC)OC	inactive	–
CCC(C)(C)C(=O)OC1=C(c2ccc(Cl)cc2Cl)C(=O)OC12CCCCC2	inactive	–
CC(C)N(C(=O)COc1nnc(C(F)(F)F)s1)c1ccc(F)cc1	inactive	–
ClC1C(Cl)C(Cl)C(Cl)C(Cl)C1Cl (configuration not stated)	inactive	–
O=C(O)COc1ccc(Cl)cc1Cl	inactive	–
CC[C@H](C)[C@H]1O[C@]2(C=C[C@@H]1C)C[C@@H]1C[C@@H](C/C=C(\C)[C@@H](O[C@H]3C[C@H](OC)[C@@H](O[C@H]4C[C@H](OC)[C@@H](O)[C@H](C)O4)[C@H](C)O3)[C@@H](C)/C=C/C=C3\CO[C@@H]4[C@H](O)C(C)=C[C@@H](C(=O)O1)[C@]34O)O2 (tested in a mixture with another compound)	–	2.28 nM (active) and 0.912 nM (active)
O=S1OCC2C(CO1)C1(Cl)C(Cl)=C(Cl)C2(Cl)C1(Cl)Cl (configuration not stated)	inactive	–
CC1(C)C(C=C(Cl)Cl)C1C(=O)OC(C#N)c1ccc(F)c(Oc2ccccc2)c1 (configuration not stated)	inactive	3.51 µM (active) and 3.76 µM (active)
COP(=O)(OC)OC=C(Cl)Cl	inactive	0.852 µM (active)
CC1(c2ccc(Oc3ccccc3)cc2)OC(=O)N(Nc2ccccc2)C1=O (configuration not stated)	–	3.66 µM (active)
Oc1cc(Cl)ccc1Oc1ccc(Cl)cc1Cl	–	7.04 µM (active)
O=[N+]([O-])/N=C1\NCCN1Cc1ccc(Cl)nc1	inactive	–
COP(=S)(OC)Oc1ccc([N+](=O)[O-])cc1	inactive	–
